The supplement of paper PMC5407854, “Inhibitor of ppGalNAc-T3-mediated O-glycosylation blocks cancer cell invasiveness and lowers FGF23 levels” (eLife, 2017)
The full ranking holds about 1,700 compounds; the median of “T2 sensor activation Q score (MG/GFP ratio z-score vs DMSO controls)” is about 0.3, and the highest 2% start at about 1.9. The full list was thinned out, with the highest values kept by preference.

tested on: ppGalNAc-T2 sensor; test: T2 sensor activation Q score (MG/GFP ratio z-score vs DMSO controls) (SD units); higher = more sensor activation (inhibition of ppGalNAc-T2 glycosylation); conditions: HEK293 sensor cells; 10 µM; 6 h
Protocol: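 Cells were treated with compound at 10 uM for 6 h, then MG/GFP ratio was read by flow cytometry (10,000 cells per well, duplicate wells). Q = (R - R_neg)/SD_neg relative to DMSO vehicle controls; the signal rises when the glycosyltransferase is inhibited.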

Compound	T2 sensor activation Q score
CCCCCCCCC(=O)c1c(OC)oc(C=O)cc1=O	0.5
Cc1cc(/C=C2\SC(=S)NC2=O)cc(C)c1O	0.35
CCOC(=O)Cc1cc(=O)c2cc(C)ccc2[nH]1	0.8
CN(C)C=Nc1ccc(Cl)c(Cl)c1	-1.85
NNC(=O)Cc1cc(=O)[nH][nH]1	-0.7
Cc1nc(N)nc(Nc2ccc(C#N)cc2)c1Br	2.35
Oc1ccc(Cc2ccc(Cl)cc2)c(O)c1	1.3
Cc1ccc(Nc2n[nH]c(=S)s2)cc1F	-0.95
Cc1ccc(S(=O)(=O)NC(=O)Nc2nccs2)cc1	-1.2
CSC(=O)NC(=O)NC(=O)c1ccc([N+](=O)[O-])cc1	1.05
O=C(Oc1ccccc1)N(c1ccccc1)c1ccccc1	0.35
c1ccc2c(c1)nnn2-c1ccncc1	-0.1
COc1ccc(Nc2cc(Cl)ccc2C(=O)O)cn1	2.25
c1ccc(-c2nnc3oc(-c4cccs4)nn23)cc1	-1.05
CCOP(=O)(OCC)/C(C#N)=C/c1ccc([N+](=O)[O-])cc1	2.3
O=C(Nc1nc2ccccc2s1)Nc1ccc([N+](=O)[O-])cc1Cl	0.35
Cc1cccc(C(O)C(O)c2cccc(C)n2)n1 (stereo not drawn)	0.55
Cc1cc(N)c2cc(NC(=O)C=Cc3ccccc3Cl)ccc2n1	1.5
O=c1[nH]c(=S)c2ncn(-c3ccccc3)c2[nH]1	-1.3
Cc1csc(NC(=O)c2ccc(C(=O)Nc3nc(C)cs3)cc2)n1	0.5
CSC1=NC=C(C#N)C2=NC(c3ccc(Cl)cc3)NN12 (stereo not drawn)	2.45
COc1cc(NC(=O)CCl)ccc(=O)c1	0.6
Cc1cc(N2CCOCC2)nc(N2CCOCC2)n1	0.15
COc1ccc(Cc2nnc(SC)n2-c2ccc(F)cc2)cc1OC	0.45
O=CN/C=C\c1cc(O)ccc1O	-0.3
Cc1cc(-n2cnc3c(=O)[nH]cnc32)ccc1N	1.35

Compound	T2 sensor activation Q score
COc1ccc(-c2cc(-c3ccccc3)c(-c3ccccc3)nn2)cc1	-0.95
Cc1cc2cc3c(=O)[nH]c(=O)[nH]c3nc2cc1C	-0.35
c1ccc(-c2nc(-c3ccccn3)nc(-c3ccccn3)n2)nc1	-0.55
CCc1nc(N)nc(N)c1-c1ccc(N(C)Cc2ccccc2)c([N+](=O)[O-])c1	-1.25
Oc1ccc(-c2nc3ccccc3s2)c(O)c1	0.2
Cc1ccc(S(=O)(=O)CCOC(=O)CNC(=O)OCc2ccccc2)cc1	-0.1
C(=C\c1ccccn1)/c1ccccn1	2.1
NS(=O)(=O)c1cc2c(cc1Cl)NC(CC1CCCC1)NS2(=O)=O (stereo not drawn)	0.8
COc1ccccc1/C=C(\C#N)C(=O)O	1.4
Nc1cc(Nc2ccc(Br)cc2)nc(N)n1	0.6
N#C/C(=C\c1c[nH]c2ccccc12)C(N)=O	0.8
CCn1c(=O)n(C)c2c(=O)n(C)c(=O)n(C)c21	-1.1
Cc1ccc(S(=O)(=O)NNC(=O)C23CCC(CC2)C3)cc1	1.95
N#Cc1c(N)nc(N)nc1Nc1ccc(Br)cc1	1.15
CCCCSc1ncnc2[nH]ncc12	0.45
COc1ccccc1NC(=O)Oc1cccc(OC(=O)c2ccccc2)c1	0.2
CCOC(=O)C(C)c1c(C(=O)c2ccc(C)nc2)c2ccccc2n1C (stereo not drawn)	0.9
CSc1nc(N)c(C(=O)Nc2ccc([N+](=O)[O-])cc2)s1	0.05
C/C=C1\NC(=O)[C@H]2CSSCC/C=C/[C@H](CC(=O)N[C@H](C(C)C)C(=O)N2)OC(=O)[C@H](C(C)C)NC1=O	3
COc1ccc(OC(=O)Nc2ccc([N+](=O)[O-])cc2OC)cc1	0.95
Oc1c(N=Nc2nn[nH]n2)ccc2ccccc12	3.6
C#CC(C)OCC1CNC(=S)O1 (stereo not drawn)	-1.4
Clc1ccc(Nc2nnc(-c3ccc4c(c3)OCO4)o2)cc1	-0.7
O=S1(=O)CCC(N(N=Cc2ccco2)c2ccccc2)C1 (stereo not drawn)	-0.2
O=S1(=O)CCN(Cc2ccccn2)CC1	0.85
C/C(=N/O)[C@H]1CC[C@H]2[C@@H]3CC[C@@H]4C/C(=N\O)CC[C@]4(C)[C@H]3[C@@](C)(O)C[C@]12C	0.5

Compound	T2 sensor activation Q score
Nc1n[nH]c(-c2ccccc2)n1	0.75
CN(C)c1ccc(C(c2ccc(N(C)C)cc2)c2ccc([N+](=O)[O-])cc2)cc1	0.55
C#CC1(N2CCCCC2)CCCCC1	0.8
CC[C@]1(O)C[C@@H]2CN(CCc3c([nH]c4ccccc34)[C@@](C(=O)OC)(c3cc4c(cc3OC)N(C)[C@H]3[C@@](O)(C(=O)OC)[C@H](OC(C)=O)[C@]5(CC)C=CCN6CC[C@]43[C@@H]65)C2)C1	2.05
Cn1ncc2c(Nc3ccc([N+](=O)[O-])cc3)nc(Cl)nc21	-0.5
COc1cnc(SC)nc1Nc1ccc(C#N)cc1	1.65
O=C1C2C3C=CC(CC3)C2S(=O)(=O)C2C3C=CC(CC3)C12 (stereo not drawn)	1.8
O=C(C=Cc1ccc(O)c(O)c1)c1ccccc1O	-0.4
Nc1ccn(C2OC(CCl)C(O)C2O)c(=O)n1 (stereo not drawn)	-0.65
CC(C)NCC1CCc2cc(CO)c([N+](=O)[O-])cc2N1 (stereo not drawn)	-0.55
CC(=O)[C@H]1CC[C@H]2[C@@H]3CCC4=CC(=O)C=C[C@]4(C)[C@H]3C(=O)C[C@]12C	1.65
CC(C)(C)CC(C)(C)N1CNC(=S)NC1	0.45
Nc1ccc(SCc2nc3cccc4c3n2CCC4)cc1	0.35
O=c1cccc2cc(O)c(O)c(O)c2c1O	2.35
CC(=O)C1C=CC(C)(C(=O)O)C2C=C(C)C(=O)C(C)(O)C12 (stereo not drawn)	0.2
O=C(/C=C/c1cccnc1)/C=C/c1cccnc1	1.6
S=c1cn[nH]c2ccccc12	0.55
Cn1c2c(sc1=O)CCC2	-0.4
CCCc1nc2c([nH]1)c(=O)n(C)c(=O)n2C	1.8
CC(C)CCCCCCCCCCCCC(=O)NCC(=O)NC1C(C)OC(Nc2ncnc3nc[nH]c23)C(O)C1O (stereo not drawn)	8.6
CC(=O)Oc1c(C)c(OC(C)=O)c2c(c1C(C)=O)OC1CC(=O)C(C(C)=O)=C(O)C21C (stereo not drawn)	-1.8
CCN1CCCCC(=NO)C(=NO)CCCC1	1.05
CC(=O)Nc1ccc(S(=O)(=O)N/N=c2/sc3ccccc3n2C)cc1N	-0.6
O=C1C2C3C=CC(O3)C2C(=O)N1Nc1ccccc1 (stereo not drawn)	0.25
O=C(/C=C/c1ccccc1)CC(c1ccccc1)N1CCOCC1 (stereo not drawn)	-0.6
CCC(=Cc1ccc(CC)cn1)CC	1.85

Compound	T2 sensor activation Q score
O=[N+]([O-])c1ccc2c3ccccc3[s+]([O-])c2c1 (stereo not drawn)	0.25
Cc1c(Cl)cccc1Nc1ncccc1C(=O)OCC(O)CO (stereo not drawn)	-0.65
CC[C@]1(O)C[C@H]2CN(CCc3c([nH]c4ccccc34)[C@@](C(=O)OC)(c3cc4c(cc3OC)N(C=O)[C@H]3[C@@](O)(C(=O)OC)[C@H](OC(C)=O)[C@]5(CC)C=CCN6CC[C@]43[C@@H]65)C2)C1	1.4
Oc1ccc2ccccc2c1N=Nc1nccs1	0.9
COC(=O)c1cc2c(n1S(=O)(=O)c1ccc(C)cc1)C(=O)C(=O)c1[nH]cc(C(=O)OCc3ccccc3)c1-2	2
CCCCOc1ccc(Nc2cc(Cl)ccc2C(=O)O)cn1	1.2
CS/C(=C\c1ccc(C(=O)c2ccc(C)cc2)n1C)[S+](C)[O-] (stereo not drawn)	5.35
CC(=O)NC1=C/C(=C\[N+](=O)[O-])C=C1O	-0.65
CCOC(=O)N1CCN(Cc2c(O)ccc3ccccc23)CC1	-0.05
Cc1nccnc1Sc1ccccc1	-0.2
Clc1ccc2nc3ccccc3cc2c1	1.3
O=C1C=CC(=O)N1c1ccc(I)cc1Cl	-0.45
CCCCCC(=O)N1CCCCC1	-1.85
COC(=O)c1c(-c2ccccc2)[nH]c(-c2nccc3ccccc23)c1C(=O)OC	-0.35
CCOC(=O)Nc1ccc2nc(N3CCCCCC3)sc2c1	0.95
Cc1cc2nc(-c3ccccn3)c(-c3ccccn3)nc2cc1C	2.4
NC(=O)c1ccccc1OCC(=O)Nc1ccc(Cl)c(Cl)c1	0.1
Cn1ncc2c(Sc3ccc(Cl)cc3)ncnc21	1.3
CCOC(=O)/C=C/c1nc(C(=O)OCC)c(C)c(=O)[nH]1	-0.1
Nc1ccc(-c2nc3nc(N)nc(N)c3nc2-c2ccc(N)cc2)cc1	4.95
Nc1nc(N)c2c(ccc3nccc32)[nH]1	1.3
O=C(Nc1ccc(Nc2ccccc2)cc1)Nc1ccccc1Cl	-1.35
O=C(c1ccccc1)c1ccc(-c2ccc(O)cc2)cc1	1.55
COc1ccc2c(c1)CCN1C2CCN2C(=O)CCC21 (stereo not drawn)	0.9
COc1ccc2nc3cc(Cl)ccc3c(Nc3cc(C(C)C)c(O)cc3C)c2c1	0.55
